# Test results reported in PubChem BioAssay (NCI).
# This is part of a sample that, as a whole, favours compounds with a hit. Of some 83,000 tested, about 20% had one in any assay.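 Treatment: one concentration, 48 hours, 96-well format. Scoring: percent growth, with anything below 10 considered active.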 Values without a mark were called inactive. Calls of active or inactive are those of the source.
# Assays:
# Test in all cases: NCI-60 one-dose screen, 48 h (100 = growth as untreated, 0 = no growth, -100 = all killed)
# Conditions in all cases: 10 µM unless noted
# SK-MEL-2 melanoma = tested on: SK-MEL-2 melanoma
# EKVX NSCLC = tested on: EKVX NSCLC
# SN12C renal = tested on: SN12C renal
# UO-31 renal = tested on: UO-31 renal
# TK-10 renal = tested on: TK-10 renal
# ACHN renal = tested on: ACHN renal
# CAKI-1 renal = tested on: CAKI-1 renal
# A498 renal = tested on: A498 renal
# CCRF-CEM leukemia = tested on: CCRF-CEM leukemia
# MOLT-4 leukemia = tested on: MOLT-4 leukemia
# SR leukemia = tested on: SR leukemia
# RPMI-8226 leukemia = tested on: RPMI-8226 leukemia
# OVCAR-8 ovarian = tested on: OVCAR-8 ovarian
# OVCAR-5 ovarian = tested on: OVCAR-5 ovarian
# OVCAR-4 ovarian = tested on: OVCAR-4 ovarian
# SK-OV-3 ovarian = tested on: SK-OV-3 ovarian
# IGROV1 ovarian = tested on: IGROV1 ovarian
# OVCAR-3 ovarian = tested on: OVCAR-3 ovarian
# HS 578T breast = tested on: HS 578T breast
# NCI/ADR-RES ovarian = tested on: NCI/ADR-RES ovarian
Structure (SMILES),growth (SK-MEL-2 melanoma),growth (EKVX NSCLC),growth (SN12C renal),growth (UO-31 renal),growth (TK-10 renal),growth (ACHN renal),growth (CAKI-1 renal),growth (A498 renal),growth (CCRF-CEM leukemia),growth (MOLT-4 leukemia),growth (SR leukemia),growth (RPMI-8226 leukemia),growth (OVCAR-8 ovarian),growth (OVCAR-5 ovarian),growth (OVCAR-4 ovarian),growth (SK-OV-3 ovarian),growth (IGROV1 ovarian),growth (OVCAR-3 ovarian),growth (HS 578T breast),growth (NCI/ADR-RES ovarian)
O=C1c2c(c3c4cc(F)ccc4oc3c3[nH]c4ccc(Br)cc4c23)C(=O)N1O,5.56% (active),76.5%,19.2%,9.04% (active),137%,-33.8% (active),21.9%,119%,9.46% (active),7.83% (active),4.45% (active),34.2%,19.8%,108%,76.6%,4.35% (active),46.3%,67.2%,-4.24% (active),30.7%
COc1ccc(/C=C/c2nc3ccccc3c(=O)n2CC(=O)Nc2ccc(OC)cc2)cc1,96%,114%,57.3%,46.9%,48.2%,14%,47.3%,130%,63.6%,78.2%,79.5%,76.4%,59.1%,95.6%,9.1% (active),79.3%,94.2%,62.5%,56.2%,75.7%
CC1=C(C#N)C2=NNCC(c3ccccc3)=NN2C(c2ccccc2)=C1,113%,99.7%,105%,91.2%,103%,110%,99.8%,132%,110%,114%,96%,110%,111%,114%,112%,101%,109%,111%,107%,112%
OCNc1ccc(-n2cnc3cc(-c4ccc(O)cc4)ccc32)cc1C(F)(F)F,21.7%,34.7%,19.7%,13.1%,46.6%,12.2%,33.5%,74.9%,31.9%,15%,25.3%,24.1%,16%,34.4%,55%,54.7%,44%,15.9%,11.2%,17.2%
Nc1nc(C(F)(F)F)cs1,108%,94.5%,111%,93.8%,98.1%,113%,96.7%,114%,109%,112%,101%,115%,105%,113%,108%,101%,107%,108%,109%,104%
COc1cc2oc(-c3cccc(NC(=O)[C@H](CC(N)=O)NC(=O)OC(C)(C)C)c3)cc(=O)c2c(OC)c1OC,103%,99.1%,96.9%,80.1%,118%,80.7%,84.5%,93.8%,54.5%,65.1%,58.4%,69.3%,73.3%,95.5%,94.6%,140%,96.9%,105%,83.1%,102%
CN(C)c1nc(NCCNS(=O)(=O)c2ccc(C(=O)/C=C/c3ccc(F)cc3)cc2)nc(Nc2ccc(F)cc2)n1,-90.2% (active),-49% (active),-99.8% (active),-49.1% (active),-41.4% (active),-81.2% (active),-51.9% (active),9.88% (active),4.06% (active),-17.2% (active),-34.5% (active),-15.4% (active),-96.2% (active),-97.4% (active),-82% (active),-0.953% (active),-84.6% (active),-97.4% (active),-11.3% (active),-91.6% (active)
N/N=C(\N)c1c(N)nc(=S)[nH]c1-c1ccc(Cl)cc1Cl,109%,116%,105%,85.8%,147%,107%,96.9%,125%,94.6%,90.1%,97.3%,109%,110%,108%,105%,86.7%,106%,109%,100%,114%
